Screening results (PubChem BioAssay)
SMN2 splice up: increases expression of the SMN2 splice variant; HEK293 SMN2-luciferase splicing reporter, luminescence, 30-36 h; Potency, µM (series often up to 46.1 µM), without a hit: top-dose activity change, positive = activation, actives largely listed as activators; 210,000 tested, 2.8% active; AID 1458; further: % of control where 0% means no effect; nearly all actives have a fitted effect of over 55% in size
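HEK293 cells carry an SMN2 minigene-luciferase reporter in which exon 7 inclusion puts luciferase in frame. Cells were seeded at 2000 cells/well, attached for 10-12 hours, then exposed to compounds for 30-36 hours at 37C before ONE-Glo luminescence.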
NPC1 prom act: activates the NPC1 promoter; 320,000 tested, 2.4% active; Potency, µM (doses to about 9.22 µM), inactives show at the top dose activation, actives largely listed as activators; Huh7 NPC1 promoter luciferase reporter, 24 h; further: % of control where 0% means no effect; nearly all actives have a fitted effect of over 60% in size
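Stably transfected Huh7 (NPC1 promoter→luciferase), 1500 cells/well in Opti-MEM + 10% FBS, 2 h settle, then compound 24 h at 37 °C. Luminescence after 10 min with Amplite reagent.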
Luc counter: Kinase-Glo luciferase inhibition (counter-screen); Q27757; Kinase-Glo luciferase, ATP luminescence, 8 min; Potency, µM (doses to about 38.3 µM), for inactives: at the highest dose activity change, negative = inhibition, actives largely listed as inhibitors; 200,000 tested, 0.28% active; further: on the % scale 0 is the no-effect control and ±100 the full control effect; nearly all actives have a fitted effect of over 60% in size
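Compound is pinned into ATP-containing buffer (10 uM ATP, imidazole pH 7.2, 7 mM MgCl2). Kinase-Glo luciferase reagent is then added. Light output is recorded following an 8-min room-temperature incubation.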
Rab9 prom act: activates the Rab9 promoter; Huh7 Rab9 promoter-luciferase reporter, luminescence, 24 h; Potency, µM (titrated, usually from 9.22 µM), inactives show at the top dose activation, negative = inhibition, usual class: activators; 320,000 tested, 2.8% active; AID 485297; further: % of control where 0% means no effect; nearly all actives have a fitted effect of over 60% in size
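Huh7 cells stably carrying Rab9 promoter–luciferase reporter, plated 1500 cells/well, compound added after 2 h and incubated 24 h at 37 °C; luciferase luminescence then read after 10 min with detection reagent.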
ELG1 genotox: induces genotoxicity in HEK293T cells with luciferase-tagged ELG1; HEK293T ELG1-luciferase reporter, luminescence, 16 h; Potency, µM (highest dose often 46 µM), inactives show top-dose activity change, positive = activation, hits mostly activators; 330,000 tested, 1.3% active; AID 504466; further: % of control where 0% means no effect; nearly all actives have a fitted effect of over 60% in size
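Quantitative HTS format in 1536-well plates. HEK293T ELG1-luciferase reporter cells receive test compound and are incubated 16 hr at 37 °C, 5% CO2; ONE-Glo added, 30 min room temperature, then luminescence read.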
FLuc counter: firefly luciferase modulation, counter-screen for miR-21 project | AID 588342 | purified FLuc, Km substrates, luminescence inhibition | 360,000 tested, 6.9% active | P08659 | Potency, µM (doses to about 57.5 µM), without a hit: top-dose activity change, negative = inhibition, usual class: inhibitors;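 further: plate controls were vehicle for no effect and reference inhibitor for full effect; nearly all actives have a fitted effect of over 55% in size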
Target sequence (P08659 whole entry, looked up): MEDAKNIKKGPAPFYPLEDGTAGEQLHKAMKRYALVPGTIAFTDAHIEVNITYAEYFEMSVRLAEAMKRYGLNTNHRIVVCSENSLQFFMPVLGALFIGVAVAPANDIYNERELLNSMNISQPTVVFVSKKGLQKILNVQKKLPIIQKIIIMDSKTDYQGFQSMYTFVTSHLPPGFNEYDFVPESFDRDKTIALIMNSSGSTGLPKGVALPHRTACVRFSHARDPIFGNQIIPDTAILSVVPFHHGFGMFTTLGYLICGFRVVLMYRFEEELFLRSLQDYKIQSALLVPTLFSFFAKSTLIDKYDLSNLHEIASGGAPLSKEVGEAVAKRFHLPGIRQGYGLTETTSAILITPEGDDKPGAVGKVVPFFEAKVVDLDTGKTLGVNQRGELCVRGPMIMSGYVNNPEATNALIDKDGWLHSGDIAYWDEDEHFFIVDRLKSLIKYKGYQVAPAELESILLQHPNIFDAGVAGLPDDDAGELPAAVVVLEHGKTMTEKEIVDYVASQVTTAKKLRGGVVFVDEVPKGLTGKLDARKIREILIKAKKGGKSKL
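Biochemical qHTS of compounds, final roughly 60 µM downward over six points, against 10 nM purified firefly luciferase using Km concentrations of substrates (10 uM D-luciferin, 10 uM ATP) in Tris acetate pH 7.5 buffer; luminescence output.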
Active calls of the source: *; ? = inconclusive; / = no result given; [ ] = remark or other dose. Compounds with a hit are over-represented: about 7.3% of the library has one in this group of screens. The call rests on the fitted dose curve; in most records, active means well fitted curve in the direction sought with a large enough effect; inconclusive means small, poorly fitted or top-dose-only effect, or another doubt; inactive means no such curve, though single readings can be large; an effect the other way counts as inactive or inconclusive. Potency means the concentration at half of the fitted maximal effect.

SMILES | SMN2 splice up | NPC1 prom act | Luc counter | Rab9 prom act | ELG1 genotox | FLuc counter
CC[C@H]1C(c2cccc(Cl)c2)=NN(c2ccccc2)[C@@H]1CO | / | / | -2%[39.9 µM] | / | / | /
c1ccc(-c2cccs2)nc1 | / | 1% | / | 0% | -2% | 5%
O=C(CSc1ccccn1)Nc1ccc2c(c1)CCC2 | / | 17% | / | ? | ? | 12µM*
Cc1ccc(C)c(NC(=O)Cn2c(=O)n(CCC(C)C)c(=O)c3cccnc32)c1 | 7% | / | / | / | / | 0%
COc1ccc(/C=C/C(=O)NC(=S)N2CCOCC2)cc1 | / | 3.5µM* | / | 1.6µM* | ? | 11µM*
CC(=O)Nc1ccccc1/C=C/c1ccc2c(C)ccc(O)c2n1 | -16% | 13% | 2% | 1% | -2% | ?
Cc1ccc(OCc2cc(C(=O)NCc3ccc(OC(F)(F)F)cc3)no2)cn1 | / | -2% | / | 2% | -8% | 3%
O=C(c1ccc(COc2ccc(F)cc2)o1)n1cccn1 | 3% | 0% | -1% | -3% | 2% | 24µM*
Cc1ccc2scc(N3CCN(c4ccc(F)cc4)CC3)c(=O)c2c1 | / | / | / | / | / | -12%
CC(=O)Nc1cccc(-n2nnc(SCC(=O)c3ccccc3)n2)c1 | / | 2.8µM* | / | 3.2µM* | ? | 17µM*
COc1ccc(CCNC(=O)CCCn2c(=O)c3cccn3c3ccc(F)cc32)cc1OC | / | / | / | / | / | -1%
O=C(O)c1ccc(CNCc2ccccc2)cc1 | -3%[9.22 µM] | / | 0%[7.66 µM] | / | / | /
Cc1c(NC(=S)N/N=C/c2cc([N+](=O)[O-])ccc2O)c(=O)n(-c2ccccc2)n1C | / | -3% | / | -3% | -12% | 27µM*
CC(=O)c1cccc(NC(=O)Nc2ccc3c(c2)CCC3)c1 | / | ? | / | ? | 13% | 2.4µM*
COc1ccc(OC)c(-c2csc(NC(=O)Cc3cc(OC)c(OC)c(OC)c3)n2)c1 | / | -8% | / | -3% | -21% | 4%
CCC(=O)Oc1cc(C(C)(C)C)cc2cc(-c3nc(-c4ccc(OC)cc4OC)no3)c(=O)oc12 | / | / | / | / | / | -2%
O=C(NCCc1ccccc1)C1=COCCO1 | / | 2.5µM* | / | 3.2µM* | ? | 17µM*
CCC(=O)c1ccc(OCC(=O)O)cc1 | -15% | 1% | 11% | 1% | 1% | -4%
c1ccc2c(C3=NNC(=NC4CCCCC4)SC3)c[nH]c2c1 | 20µM* | -1% | 2% | 15% | 0% | ?
O=S(=O)(c1ccc(Cl)cc1)c1nc(-c2cccs2)oc1N1CCCCC1 | -8% | / | / | / | / | -9%
CC(C)CCNC(=O)CCCOc1cc(=O)n(C)c2ccccc12 | 13µM* | -8% | -1% | -1% | ? | 5%
N#Cc1cn(-c2ccccc2)nc1-c1ccc2c(c1)OCCO2 | 14µM* | ? | 0% | 4µM* | ? | -12%[2.3 µM]
Cc1ccc(CNC(=O)c2cn(C)c3ccc(S(=O)(=O)N(C)C4CCCCC4)cc3c2=O)cc1 | -8% | / | / | / | / | -11%
C/C(=N\NC(=O)c1ccccn1)c1ccc(C(=O)O)s1 | 3% | -3% | 14µM* | -2% | ? | ?
CCOc1cc(C(=O)N=c2sccn2C)ccc1OC(F)F | / | 11% | / | ? | 0% | -18%
SMILES | SMN2 splice up | NPC1 prom act | Luc counter | Rab9 prom act | ELG1 genotox | FLuc counter
O=C(Nc1ccc(F)cc1F)c1csc(-c2ccccc2)n1 | 17% | 18% | 1% | 20% | ? | ?
COc1ccc(C2C3=C(CCCC3=O)Nc3nc(-c4cc(OC)c(OC)c(OC)c4)nn32)cc1OC (configuration not stated) | 8.9µM* | -2% | -4% | -14% | 21µM* | 3%
CC1CN(C(=O)c2cccc(COc3ccc(Br)cc3)c2)CC(C)O1 (configuration not stated) | 4µM* | 1.6µM* | 0% | 3.5µM* | ? | 4.8µM*
COC(=O)c1ccccc1-c1ccc(C=O)o1 | / | -1% | -2% | -2% | 1% | -1%
Cc1cc(C)nc(N/N=C/c2sccc2C)n1 | ? | 9% | -27% | 4% | 13% | ?
CN1CCCC2(CCN(C(=O)c3cc(C(F)(F)F)cc(C(F)(F)F)c3)CC2)C1 | 7% | / | -3% | / | / | /
c1ccc(CCNc2nc(-c3cccnc3)cs2)cc1 | ? | ? | 1% | ? | ? | 15µM*
COc1cccc(N2CCN(c3ncc4c(n3)CCN(Cc3ccc(Br)cc3)C4)CC2)c1 | / | / | / | / | / | 5%
COC(=O)c1sccc1NC(=O)c1c(Cl)cccc1Cl | / | -3% | / | -3% | 2% | 2%
CC(C)(C)c1ccc(OCC(=O)N2CCCCCC2)c(Br)c1 | 13µM* | ? | 0% | ? | ? | 15µM*
C/C(=C1/C(=O)N(c2ccc([N+](=O)[O-])cc2)N=C1c1ccccc1)N(C)C | -32% | ? | -6% | 21% | -4% | 3%
COc1ccc(-c2csc3nc(-c4ccc(F)cc4)oc(=O)c23)cc1OC | -7% | / | / | / | / | 0%
CC(=O)c1ccc(N2CCN(C(=O)c3cc(-c4ccncc4)nc4ccc(Br)cc34)CC2)cc1 | / | 2% | / | 2% | -10% | ?
CCn1ccnc1CN(C)Cc1nc(-c2ccc(C(=O)OC)cc2)no1 | / | -8% | / | -2% | 0% | 0%
CC(=O)NCCC1CCCCN1C(=O)c1cc(COc2cc(C)ccc2C)on1 (configuration not stated) | / | 3.5µM* | / | 2.2µM* | 16µM* | 17µM*
COC(=O)CC(=O)CSc1nc2c(cc1C#N)CCC2 | 1.3µM* | 2% | -4% | 20% | 27% | 13µM*
O=C1CSC(=S)N1/N=C/C=C/c1ccccc1 | 1% | 0% | -1% | -1% | -2% | ?
O=C(COC(=O)c1cccc(-n2cnnn2)c1)c1ccccc1 | / | 16% | / | 28% | 19% | ?
Cc1cccc(NC(=O)COc2ccc(Br)cc2/C=N/O)c1 | 18µM* | 4µM* | -1% | 4µM* | ? | 5.4µM*
O=C(Nc1ccccc1)c1ccc2c(c1)OCCO2 | 18µM* | 0.71µM* | ? | 1.6µM* | ? | 4.3µM*
COc1cccc(C(=O)Nc2nnc(-c3ccccc3)s2)c1OC | / | 2.5µM* | / | 1.8µM* | ? | 12µM*
O=C(CNC(=S)NC(=O)c1ccc(F)cc1)c1ccccc1 | 28% | 0% | -5% | 2% | 4% | 4%
N#C/C(=N\Nc1cccc(F)c1)C(=O)C1CC1 | / | 1% | / | -1% | -6% | -8%
CC(C)c1nn2c(=O)cc(COC(=O)c3cccs3)nc2s1 | / | / | / | / | / | 11µM*
CC(=C\c1ccco1)/C=C1/SC(=S)N(CC(=O)O)C1=O | / | 2% | / | 16% | 4% | 17µM*
CC1N(C)c2cc(NC(=O)c3ccco3)c(P(=O)(Nc3ccc([N+](=O)[O-])cc3)N3CCOCC3)cc2C1(C)C (configuration not stated) | -29% | 1% | 0% | -26% | -13% | 6%
O=C1C(c2ccncc2)=C(O)c2ccccc21 | 3.2µM* | 0.71µM* | -21% | 4.5µM* | ? | 2.1µM*
